# Source: PubChem BioAssay
# Compounds with a hit are over-represented: about 5.4% of the library has one in this group of screens.
# RORg inh: qHTS for inhibitors of ROR gamma transcriptional activity; Nuclear receptor ROR-gamma (Mus musculus), P51450; Drosophila S2 Gal4-RORgamma UAS-luciferase reporter, 20 h; Potency, µM (top dose mostly 53.6 µM), for the others: at the top dose activity change, negative = inhibition, most hits filed as inhibitors; 5.4% of 310,000 active; AID 2551, 2010; also: potency is read from the fitted curve at half-maximal effect; % is scaled to controls: 0 for no effect and ±100 for the full control effect; nearly all actives have a fitted effect of over 60% in size
#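 Stably transfected Drosophila Schneider cells are the test system, with ROR gamma fused to Gal4 and luciferase under UAS control; luminescence is read after 20 hr of 700 uM copper sulfate induction at ambient temperature.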
# VP16 counter: VP16 counterscreen qHTS for inhibitors of ROR gamma transcriptional activity; Drosophila S2 Gal4-VP16 UAS-luciferase, luminescence, 20 h; Potency, µM (doses to about 53.6 µM), for inactives: at the highest dose activity, negative = inhibition, actives largely listed as inhibitors; 3.5% of 310,000 active; AID 2546, 2010;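 also: Gal4-VP16 expression switched on by copper sulfate through the metallothionein promoter; potency is read from the fitted curve at half-maximal effect; % is scaled to controls: 0 for no effect and ±100 for the full control effect; nearly all actives have a fitted effect of over 50% in size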
# CtBP-E1A blk: qHTS Assay for Inhibitors of the CtBP/E1A Interaction; AlphaScreen GST-E1A/His-CtBP binding, 1536-well; hits give low values; activity change, % (test concentration not listed); 0.49% of 340,000 active; AID 651724, 2012; in the data active = activity change below about -65%; inconclusive = mostly about -30% to -63%; also: % is scaled to controls: 0 for no effect and ±100 for the full control effect
#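 Protein mix (5X: 125 nM each GST-E1A, His-CtBP) was incubated with pinned compound 2 h at 37 deg C in dark, in 50 mM Tris pH 8.0 buffer with 300 mM NaCl. Glutathione donor and nickel acceptor beads followed; AlphaScreen signal read after 1 h.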
# Six1-Eya2 blk: qHTS Assay for Inhibitors of the Six1/Eya2 Interaction; Homeobox protein SIX1 (Homo sapiens) + Protein phosphatase EYA2 (Homo sapiens), …; AlphaScreen GST-Six1/His-Eya2 binding, biochemical; hits give low values; AID 651725, 2012; 0.56% of 360,000 active; activity change, % (test concentration not listed); in the data active = activity change below about -65%; inconclusive = mostly about -30% to -63%; also: % is scaled to controls: 0 for no effect and ±100 for the full control effect
# Target sequence (O00167 whole entry, looked up): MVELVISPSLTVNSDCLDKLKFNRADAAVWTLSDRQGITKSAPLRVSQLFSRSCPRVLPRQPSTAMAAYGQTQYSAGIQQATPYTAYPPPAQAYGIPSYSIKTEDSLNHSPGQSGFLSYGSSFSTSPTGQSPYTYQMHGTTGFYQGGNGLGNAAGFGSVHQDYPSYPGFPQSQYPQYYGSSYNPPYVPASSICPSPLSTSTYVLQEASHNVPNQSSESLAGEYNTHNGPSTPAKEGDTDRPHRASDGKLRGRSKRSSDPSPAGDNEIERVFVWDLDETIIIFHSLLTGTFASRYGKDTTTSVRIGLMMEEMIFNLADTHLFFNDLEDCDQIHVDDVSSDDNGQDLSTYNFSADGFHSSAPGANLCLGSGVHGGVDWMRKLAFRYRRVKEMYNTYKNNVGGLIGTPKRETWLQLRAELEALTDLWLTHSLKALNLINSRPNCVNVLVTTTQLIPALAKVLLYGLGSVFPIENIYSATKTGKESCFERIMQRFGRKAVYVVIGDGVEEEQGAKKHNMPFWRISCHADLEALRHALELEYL
# Target sequence (Q15475 whole entry, looked up): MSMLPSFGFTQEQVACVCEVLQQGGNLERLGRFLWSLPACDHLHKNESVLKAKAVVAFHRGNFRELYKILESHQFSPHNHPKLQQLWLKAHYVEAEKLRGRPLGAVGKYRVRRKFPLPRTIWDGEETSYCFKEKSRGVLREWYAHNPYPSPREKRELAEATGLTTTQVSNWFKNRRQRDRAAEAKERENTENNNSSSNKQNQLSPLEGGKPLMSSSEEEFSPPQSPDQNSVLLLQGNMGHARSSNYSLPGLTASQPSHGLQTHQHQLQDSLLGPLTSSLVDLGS
#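 Compounds are tested against tagged Six1 and Eya2 proteins bridged by glutathione donor and nickel acceptor beads; after a one-hour incubation at 37 °C without light, AlphaScreen emission is recorded.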
# p53 reactivation: qHTS assay for re-activators of p53 using a Luc reporter; H1299 p53-A138V BP100-luciferase reporter, luminescence, 24 h; Potency, µM (doses to about 92.2 µM), without a hit: at the highest dose activity change, positive = activation, usual class: activators; 0.063% of 320,000 active; AID 504706, 2011; also: potency is read from the fitted curve at half-maximal effect; % of control where 0% means no effect; nearly all actives have a fitted effect of over 45% in size
#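 H1299 (p53-null), stable ts p53-A138V + BP100-Luc; 1000 cells/well, Opti-MEM/10% FBS; cpd 4 pt, 1:5; 24 h, 37 deg C, 5% CO2; detection reagent 10 min RT; luminescence.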
# Starred values were filed as active, the others as inactive; ? = inconclusive; nt = no result shown. Unless noted, calls follow the shape of the dose curve; as a rule, active = well fitted curve in the direction sought with a large enough effect; inconclusive = small, poorly fitted or top-dose-only effect, or another doubt; inactive = no such curve, though single readings can be large; an effect the other way counts as inactive or inconclusive.
SMILES,RORg inh,VP16 counter,CtBP-E1A blk,Six1-Eya2 blk,p53 reactivation
Cc1oc(-c2ccc(Cl)cc2)cc1C(=O)O,14µM*,?,6,-6,-5%
CC(C)C[C@H](NC(=O)c1[nH]cnc1C(=O)N[C@H](C)c1ccccc1)C(=O)OC(C)(C)C,5µM*,5.6µM*,-2,-7,-12%
CCC(=O)N1CCc2cc(S(=O)(=O)CCC(=O)Nc3cccc(C)n3)ccc21,-1%,0%,4,4,-1%
CCOC(=O)c1cnc(-n2cc(C)cn2)nc1Nc1ccccc1OCC,1.8µM*,-10%,6,2,3%
CCN(CC)C(=O)C(=O)N/N=C/c1cccc(Br)c1,-33%,-1%,-1,0,1%
CCn1c(SCC(=O)N/N=C(/C)c2ccncc2)nc2ccccc21,-22%,-1%,-24,-4,-5%
COc1ccc(O)c(/C=N\NC(=O)CCn2nnc3ccccc32)c1,8.9µM*,2.8µM*,?,?,19%
COc1ccc(-c2nn(-c3ccccc3)cc2/C=N/NC(=O)c2cccc(S(=O)(=O)Nc3ccccc3Cl)c2)cc1,1.8µM*,1.8µM*,-1,-20,?
Cn1c(OCc2cccnc2)nc2c1c(=O)n(Cc1ccc(F)cc1)c(=O)n2C,-34%,-13%,3,-16,0%
N#C/C(=C\C=C\c1ccccc1[N+](=O)[O-])C(=O)NC1CCCCC1,?,-16%,-2,-16,-9%
CCOC(=O)c1[nH]c(C)c(CC(C)C)c1C,14%,6%,-18,-9,4%
COCC(=O)N1CCC[C@@]2(CCN(C(=O)Nc3cccc(F)c3)C2)C1,-8%,4%,nt,nt,nt
Cc1c(CN2CCC(CO)(Cc3cccc(C(F)(F)F)c3)CC2)c2ccccc2n1C,7.1µM*,8.9µM*,-2,-19,-7%
O=C(NC(=S)Nc1ccc(Br)cn1)c1cccs1,2.2µM*,8.9µM*,nt,9,9%
O=C(CCCc1ccccc1)Nc1cccnc1,32%,19%,-2,-6,?
Cc1c(C(=O)OCC(=O)N(C)CC(=O)Nc2ccc(F)cc2)oc2ccccc12,nt,nt,nt,1,-6%
COc1ccc(C(=O)/C(=C\c2ccco2)N2C=CC=CC2=C(C#N)C#N)cc1,4µM*,3.5µM*,-2,-11,-12%
OC[C@@H]1CN(Cc2cccs2)C[C@H](n2cnc3c(NC4CCC4)ncnc32)O1,nt,nt,8,1,nt
COc1cc(C(=O)NCC(c2ccco2)N2CCOCC2)cc(OC)c1OC (configuration not stated),nt,nt,1,4,5%
C/C(=N\NC(=O)c1cccc2ccccc12)c1cccs1,-13%,21%,-2,1,?
Cc1ccc(/C=C2/SC(=S)N(CCCC(=O)Nc3ccc(O)cc3)C2=O)cc1,0.4µM*,?,-16,-11,1%
CC(=O)c1cccc(OCc2cc(C(=O)NCc3nc(C)c(C)s3)no2)c1,0%,?,-3,-8,16%
Cc1nc(NC(=O)c2ccccc2)sc1C,?,-16%,nt,0,?
Cc1ccc(NC(=O)Cc2cc(C(=O)O)c3ccccc3n2)c(C)c1,?,?,nt,4,4%
O=C(NC(=S)NNC(=O)c1cc2ccccc2cc1O)c1ccco1,?,4%,-94*,-91*,10%
O=C(Nc1nc2c(s1)CCc1ccccc1-2)c1cccs1,10µM*,-27%,-4,11,27%
Cn1c(=O)c2c(nc(CN3CCC(Cc4ccccc4)CC3)n2CCN2CCOCC2)n(C)c1=O,-1%,5%,3,-1,-3%
COc1ccc(OCC(=O)N/N=C2\CCCCc3ccccc32)cc1,5%,-10%,-1,4,-7%
CCCCn1c(SCC(=O)NCc2ccco2)nc2ccc(N3CCOCC3)cc2c1=O,6.3µM*,18µM*,-4,-7,-10%
COc1ccc(NC(=S)NCC2CCCO2)c(OC)c1 (configuration not stated),-39%,1%,4,3,8%
